Results filed as inconclusive are left out. Activity calls are given as the source filed them. The calls were made as follows: active = hit-call score of the fitted dose curve at least 0.9, where 1 is the maximum; inconclusive = response in the unintended direction; inactive = score below 0.9.

This assay deals with human Lymphocyte-cell Factor Kinase (Lck), LCK (gene 3932) (UniProt P06239). In words: NVS_ENZ_hLck: NovaScreen (NVS) Enzymatic Assay for human Lymphocyte-cell Factor Kinase (Lck). How it is done: NVS_ENZ_hLck is a biochemical, single-readout assay that uses extracted gene-proteins in a cell-free assay. Measurements were taken 1 hour after chemical dosing in a 384-well plate.NVS_ENZ_hLck is one of one assay component(s) measured or calculated from the NVS_ENZ_hLck assay. It is designed to make measurements of enzyme activity, a form of enzyme reporter, as detected with fluorescence intensity signals by Fluorescence and electrophoretic mobility shift technology.Data from the assay component NVS_ENZ_hLck was analyzed into 1 assay endpoint. This assay endpoint, NVS_ENZ_hLck, was analyzed in the positive analysis fitting direction relative to DMSO as the negative control and baseline of activity. Using a type of enzyme reporter, loss-of-signal activity can be used to understand changes in the enzymatic activity as they relate to the gene LCK. Furthermore, this assay endpoint can be referred to as a primary readout, because this assay has produced […] where this one serves a enzymatic activity function. To generalize the intended target to other relatable targets, this assay endpoint is annotated to the kinase intended target family, where the subfamily is non-receptor tyrosine kinase.
human Lymphocyte-cell Factor Kinase (Lck), LCK (gene 3932), sequence (P06239 whole entry, looked up): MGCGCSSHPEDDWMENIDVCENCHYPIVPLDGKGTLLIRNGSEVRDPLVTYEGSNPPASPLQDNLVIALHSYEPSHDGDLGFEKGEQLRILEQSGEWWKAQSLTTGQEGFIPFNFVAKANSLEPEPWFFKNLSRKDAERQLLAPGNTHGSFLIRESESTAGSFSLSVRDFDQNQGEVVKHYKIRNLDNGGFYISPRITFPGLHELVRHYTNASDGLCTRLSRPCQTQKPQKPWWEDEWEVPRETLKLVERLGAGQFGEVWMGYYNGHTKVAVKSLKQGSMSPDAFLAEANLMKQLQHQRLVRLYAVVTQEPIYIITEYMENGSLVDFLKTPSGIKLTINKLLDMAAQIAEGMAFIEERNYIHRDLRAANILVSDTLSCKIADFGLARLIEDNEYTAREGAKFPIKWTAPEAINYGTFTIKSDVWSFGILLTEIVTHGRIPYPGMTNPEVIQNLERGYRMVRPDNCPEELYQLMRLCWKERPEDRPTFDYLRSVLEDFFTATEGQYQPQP
Binding assays used specific radioligands (tritiated, iodinated) with non-radioactive competitive displacement ligands in agonist or antagonist protocols (as indicated) and various reference compounds and inhibitors to titrate specific binding to receptors and transporters. Most enzyme assays (CYPs, kinases, phosphatases, proteases, HDACs) used recombinant protein and specific substrates (fluorescence mostly, some colorimetric and radioactive) and inhibitors, followed by a biochemical separation of substrate and product. All assays for the biochemical HTS were initially run in duplicate at a single concentration (10 uM for CYP450 assays and 25 uM for all others). Assay-chemical combinations meeting a pre-defined threshold (e.g., 30% inhibition and other criteria defined below) were then run in singleton concentration-response format with maximum concentration of 20 uM for CYPs and 50 uM for all others. Each assay was run with positive and negative controls, and concurrent controls on every plate. The follow-up (secondary) screen tested active chemical-pairs in concentration series, as well as a few additional assays not tested in the primary screen, some selected negative inactives, and several cases re-run in the concentration series for confirmatory purposes.
Take `C=CCC1=C(C)[C@@H](OC(=O)[C@@H]2[C@@H](C=C(C)C)C2(C)C)CC1=O`: the outcome was inactive.
On the same count and under the same terms, then `O=C(O)C(F)(F)C(F)(F)C(F)(F)C(F)(F)C(F)(F)C(F)(F)C(F)(F)F`, with “inactive”.
As for `CC[C@H](C)[C@H]1O[C@]2(C=C[C@@H]1C)C[C@@H]1C[C@@H](C/C=C(\C)[C@@H](O[C@H]3C[C@H](OC)[C@@H](O[C@H]4C[C@H](OC)[C@@H](NC)[C@H](C)O4)[C@H](C)O3)[C@@H](C)/C=C/C=C3\CO[C@@H]4[C@H](O)C(C)=C[C@@H](C(=O)O1)[C@]34O)O2`, the AC50 is 36 µM (active).
Regarding `S=C1NCCN1`, the result was inactive.
Same read-out and setting: the result for `CNC(=S)S` reads “inactive”.
With `O=S(=O)(O)C(F)(F)C(F)(F)C(F)(F)C(F)(F)C(F)(F)C(F)(F)C(F)(F)C(F)(F)F`, the AC50 is 43.9 µM (active).
Take `O=C(Nc1ccccc1)Nc1cnns1`: the molecule was called inactive.
On the same count and under the same terms, then `Cc1cnc(C2=NC(C)(C(C)C)C(=O)N2)c(C(=O)O)c1` (stereo not drawn), with “inactive”.

Values taken from PubChem BioAssay AID2283170 (EPA ToxCast).
